Compounds with a hit are over-represented: about 4.6% of the library has one in this group of screens.
TRHR ag – activates the human TRH receptor; TRHR cells, calcium flux fluo-8, FDSS agonist mode; activation, % at 2 µM; 360,000 compounds, 0.18% hits; AID 493084
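TRHR-expressing cells, plated overnight in medium with 10% serum, were loaded with fluo-8 calcium dye at room temperature. After a 10 s baseline, library compound was pin-added and calcium release was recorded kinetically (ex 480/em 530) as agonist response.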
TRHR enhancer – allosterically enhances the human TRH receptor; P34981; TRHR cells, fluo-8 calcium fluorescence, EC20 TRH enhancement; enhancement, % at 2 µM; 360,000 compounds, 0.66% hits; in the data active = enhancement above about 30%
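TRHR-expressing cells loaded with fluo-8 calcium dye were read kinetically (ex 480/em 530) during compound addition, then stimulated with an EC20 of TRH (10 nM final). Enhancement of the Gq-mediated intracellular calcium response was scored.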
D1 antag – human D1 dopamine receptor antagonism. HEK293 TREx D1 cells, calcium flux, dopamine EC80; stronger effect = lower value. P21728. 360,000 compounds, 3.2% hits. AID 504652. activity change, negative = inhibition, % at 10 µM; in the data active = activity change below about -30%
Target sequence (P21728 whole entry, looked up): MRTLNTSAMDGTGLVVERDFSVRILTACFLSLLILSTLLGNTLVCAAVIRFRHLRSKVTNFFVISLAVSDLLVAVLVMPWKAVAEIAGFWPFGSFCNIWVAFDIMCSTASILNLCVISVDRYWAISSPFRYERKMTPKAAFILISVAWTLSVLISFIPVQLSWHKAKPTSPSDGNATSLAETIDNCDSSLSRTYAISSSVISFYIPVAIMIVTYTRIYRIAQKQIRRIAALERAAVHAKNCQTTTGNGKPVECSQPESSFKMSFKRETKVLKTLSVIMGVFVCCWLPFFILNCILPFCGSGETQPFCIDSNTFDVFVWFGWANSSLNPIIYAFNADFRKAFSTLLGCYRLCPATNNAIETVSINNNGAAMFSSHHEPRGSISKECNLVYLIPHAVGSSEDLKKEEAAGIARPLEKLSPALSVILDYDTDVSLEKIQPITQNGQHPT
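Allosteric or orthosteric antagonism assessed as attenuation of the calcium response to EC80 dopamine, added 180 s after compound, in induced HEK293 Trex D1 cells loaded with no-wash calcium dye.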
D1 potentiator – human D1 dopamine receptor positive modulation. P21728. HEK293 TREx D1 cells, calcium flux, dopamine EC20 potentiation. potentiation, % at 10 µM. 360,000 compounds, 0.036% hits. AID 504651; in the data active = potentiation above about 30%
D1 ag – activates the human D1 dopamine receptor; 360,000 compounds, 1% hits; activation, % at 2 µM; P21728; AID 504660; HEK293 T-REx D1 cells, calcium flux, agonist mode
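Inducible HEK293 T-REx D1 cells, force-coupled to calcium signalling, were plated at 4000 cells/well with tetracycline and held overnight at 30 C. After no-wash calcium dye loading, compound-evoked calcium rise over 180 s flagged agonists.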
Large screens that a line does not name were inactive. Rule as the data show it, unless noted: active = activation above about 30%; inactive = the rest.

Cc1ccc(C(C#N)c2ccc(Cl)nn2)cc1 (stereo unspecified)	none
Cc1ccc(N(Cc2cccs2)C(=O)COc2cccc(C)c2)cc1	none
COc1ccc(CCNC(=O)CC(=O)NCCc2ccc(OC)cc2)cc1	none
CC(C)CCn1c(N2CCCC2)nc2c1c(=O)[nH]c(=O)n2C	D1 antag -38
O=C(Nc1ncccc1Cl)C1COc2ccccc2O1 (stereo unspecified)	D1 ag 47
O=C(NCCCN1CCCC1)c1ccc(Cn2c(=S)[nH]c3ccc(Br)cc3c2=O)cc1	none
C=CCNC(=O)CN(c1ccc(F)cc1)S(=O)(=O)c1ccc(OC)cc1	D1 antag -49
COc1cc(C2C(C(C)=O)=C(O)C(=O)N2Cc2ccccc2)ccc1O (stereo unspecified)	D1 antag -32
CSc1ccc(C2NC(=O)CCC2[N+](=O)[O-])cc1 (stereo unspecified)	D1 antag -33
Cc1cc(C)cc(N/C(N)=N/c2nc(C)cc(C)n2)c1	none
Cc1cccc(-n2ncc3c(NCc4ccccc4)ncnc32)c1	D1 antag -89
O=C(O)CCCNS(=O)(=O)c1ccccc1	none
COC(=O)Cc1ccc(NC(=O)c2ccc(Br)o2)cc1	none
COC(=O)CNC(=O)C(Cc1ccccc1)NS(=O)(=O)c1ccc2c(c1)c(=O)n(C)c(=O)n2C (stereo unspecified)	none
NC(=O)c1c(N)sc2c1CCCC2	none
CCC(=O)NC(=S)Nc1ccccc1OC	none
CCCSc1ccc([C@H]2N[C@@](Cc3ccccc3)(C(=O)OC)[C@H]3C(=O)N(CC)C(=O)[C@@H]23)cc1	none
O=C(Nc1ccccc1C(=O)N/N=C/c1ccncc1)c1ccccc1	D1 antag -32
O=C(Cc1ccccc1)Nc1sc2c(c1C(=O)Nc1ccccc1Cl)CCCCC2	TRHR enhancer 33
O=S(=O)(c1cnc[nH]1)N1CCCCCC1	D1 antag -45
COCCNC(=O)c1ccc(NC(=O)N2CCCCc3ccccc32)cc1	none
CN(CCc1cn[nH]c1)C(=O)CC1C(=O)NCCN1Cc1ccccc1C(F)(F)F (stereo unspecified)	D1 antag -40
CC(=O)c1cccc(NCC(=O)c2ccc(C)c([N+](=O)[O-])c2)c1	none
O=C(N/N=C/c1ccsc1)c1c[nH]c2ccccc12	D1 antag -45.8
COc1ccc(C(=O)COC(=O)CCN2C(=O)C3CC=CCC3C2=O)c(OC)c1 (stereo unspecified)	none
CCc1ccc(C(=O)c2cn(CC(=O)Nc3cccc(OC)c3)c3cc4c(cc3c2=O)OCO4)cc1	none
CCOC(=O)c1cc(OC(=O)c2cccc(C)c2)n(-c2ccccc2)n1	none
Cc1ccc(S(=O)(=O)N2CCOCC2)cc1NC(=O)COC(=O)CCn1c(C)csc1=O	none
O=S(=O)(Nc1ccccc1)c1cccc2nsnc12	none
COc1ccc(CC(=O)Oc2ccccc2C)cc1	none
CCC(C)NCCOCCOc1ccc(Cl)c(C)c1C (stereo unspecified)	D1 ag 34
Cc1ccc(S(=O)(=O)N2CCCN(S(=O)(=O)c3ccc(C)cc3)CC2)cc1	D1 antag -34
Cc1cc(C)n2nc(CNC(=O)c3c(F)cccc3F)nc2n1	none
COc1ccccc1C1CC(=O)N(c2cccc(C(F)(F)F)c2)C2=C1C(=O)OC2 (stereo unspecified)	none
CCOc1ccc(-c2cc(C(F)(F)F)c(C#N)c(SCC(=O)Nc3ccccc3)n2)cc1	D1 antag -52, D1 ag 32
Cc1ccccc1NCCC(=O)Nc1ccc(Cl)cc1	none
O=[N+]([O-])c1ccc(N/N=C\c2cccn2-c2ccccc2)nc1	D1 ag 37.4
O=C(Nc1ccc(Cl)cc1Cl)C1CCC(=O)N1Cc1ccccc1Cl (stereo unspecified)	D1 ag 37
COc1ccc(N=C2NC(=O)S/C2=C\c2ccc(N(C)C)cc2)cc1	D1 ag 67
CC(=O)Nc1nnc(/C=C/c2cccc([N+](=O)[O-])c2)s1	D1 antag -54
COc1ccc(CN2CCC(CO)(Cc3cccc(C(F)(F)F)c3)CC2)cc1Cn1cccn1	D1 ag 34
COc1ccccc1NC(=S)NC(=O)Cc1ccc(Cl)cc1	D1 antag -43, D1 ag 57
COc1cccc(-c2nc(NCc3ccccc3)c3ccccc3n2)c1O	none
COc1cccc(S(=O)(=O)NCc2ccc(C(=O)Nc3ccc(Cl)c(Cl)c3)cc2)c1	none

Assay outcomes from PubChem BioAssay.
